# Only some compounds are listed: those with a hit (about 6% of all), similar ones and a draw of the others.
# D3 ag: D3 dopamine receptor (human) agonism; 0.58% of 410,000 active; P35462; max activation, %; D3R DiscoveRx beta-arrestin cells, luminescence, 90 min; in the data active means max activation above about 30%; further: 0% is about no effect
#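 Agonist mode: compounds and dopamine controls were applied to plated cells for 90 min at 37 degrees C after an overnight attachment at 1500 cells/well. Luminescent read-out followed 30 - 60 minutes at room temperature with DiscoveRx detection reagent.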
# D1 antag: antagonists of human D1 dopamine receptor. P21728. AID 504652. activity change, negative = inhibition, % at 10 µM. 3.2% of 360,000 active. HEK293 TREx D1 cells, calcium flux, dopamine EC80; hits give low values; in the data active means activity change below about -30%; further: on the % scale 0 is the no-effect control and ±100 the full control effect
# Target sequence (P21728 whole entry, looked up): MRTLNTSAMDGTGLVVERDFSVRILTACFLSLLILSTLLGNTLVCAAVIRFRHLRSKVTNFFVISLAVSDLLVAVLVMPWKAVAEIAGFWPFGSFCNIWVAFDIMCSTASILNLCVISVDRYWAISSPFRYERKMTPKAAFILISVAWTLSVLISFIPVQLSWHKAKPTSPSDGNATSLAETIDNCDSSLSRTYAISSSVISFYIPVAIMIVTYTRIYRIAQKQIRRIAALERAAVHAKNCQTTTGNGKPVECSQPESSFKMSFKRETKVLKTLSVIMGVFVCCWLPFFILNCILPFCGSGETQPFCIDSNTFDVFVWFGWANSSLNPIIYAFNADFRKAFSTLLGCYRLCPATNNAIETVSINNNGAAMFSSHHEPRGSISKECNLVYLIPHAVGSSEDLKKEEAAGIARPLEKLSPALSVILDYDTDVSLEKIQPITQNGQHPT
#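 Compound effects on dopamine-evoked calcium signalling were measured in tetracycline-induced HEK293 Trex D1 cells. Dopamine at EC80 followed a 180 s compound pre-read, and fluorescence was tracked kinetically for 180 s more.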
# D1 PAM: enhances dopamine response at the human D1 receptor | potentiation, % at 10 µM | 0.036% of 360,000 active | HEK293 TREx D1 cells, calcium flux, dopamine EC20 potentiation | AID 504651; in the data active means potentiation above about 30%; further: 0% is about no effect
# D3 antag: D3 dopamine receptor (human) antagonism; max response, negative = inhibition, %; P35462; AID 652054; 2.5% of 360,000 active; D3R cells, DiscoveRx beta-arrestin luminescence, antagonist mode; hits give low values; in the data active means max response below about -50%; inconclusive means no clear call, values can overlap the other calls; further: on the % scale 0 is the no-effect control and ±100 the full control effect
#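 Cells expressing the human receptor were seeded at 1500 cells/well, incubated overnight at 37 degrees C in 5% CO2, then exposed to library compounds with dopamine controls for 90 minutes at 37 degrees C before luminescent detection.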
# D1 ag: agonists of human D1 dopamine receptor; activation, % at 2 µM; P21728; 1% of 360,000 active; HEK293 T-REx D1 cells, calcium flux, agonist mode; AID 504660; in the data active means activation above about 30%; further: 0% is about no effect
#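 Agonism was scored from calcium flux recorded over 180 s (1 read/s) after pintool compound addition, following a 10-cycle baseline. Cells were inducible force-coupled HEK293 TREx D1, plated overnight at 30 C and loaded with no-wash calcium dye.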
# Chronic BCR inh: inhibitors of chronic active B-cell receptor signaling. Potency, µM (highest dose often 46.1 µM), inactives show at the top dose activity change, negative = inhibition, usual class: inhibitors. 0.05% of 340,000 active. ABC-DLBCL IkBa-CBG/CBR reporter, luminescence ratio, 4 h; active means well fitted inhibition curve with a large enough effect in the signal ratio, with a control signal flat, not every such curve was filed as active; inconclusive means small, poorly fitted or top-dose-only effect, or effect the other way, or a change in a side signal; the % refers to the signal ratio;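 further: potency means the concentration at half of the fitted maximal effect; plate controls were basal doxycycline-induced cells for no effect and cells given 10 µM MG132 for full effect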
#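 TMD8 ABC-DLBCL cells carrying doxycycline-inducible green luciferase fused to IkappaBalpha plus unfused red luciferase were exposed to compounds (up to 46 uM) for 4 hrs at 37C. Activity came from the overlap-corrected green/red luminescence ratio.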
# The depositor's hits bear a star; u = inconclusive; x = not tested or not shown.
SMILES,D3 ag,D1 antag,D1 PAM,D3 antag,D1 ag,Chronic BCR inh
CC(C)[C@H](NS(=O)(=O)c1ccccc1)C(=O)OCC(=O)NC(=O)c1cccn1C,5,-6,-2,-8,7,3%
Cc1cc(C(F)(F)F)c2sc(N)nc2n1,3,-53*,-6,10,2,-8%
CCCCN(CCCC)S(=O)(=O)c1ccc(C(=O)Nc2nnc(CSC)o2)cc1,0,-8,-1,-113*,1,-2%
COC(=O)c1c(-c2ccc(S(C)(=O)=O)cc2)sc2ccc(OC)cc12,22,x,x,0,x,u
CCN(CCO)Cc1cc(=O)oc2cc3c(cc12)CCC3,-8,-9,0,-9,1,-7%
O=C(NC1CCCC1)c1ccc2c(c1)N(Cc1ccccc1)CCS2,5,-21,-3,12,4,10%
COc1ccc(C2CC(c3cccc(C)c3)n3nc(N)nc3N2)cc1 (centres undefined),-6,-31*,0,12,0,7%
Cc1ccc(S(=O)(=O)N(CC(O)CN2CCOCC2)c2cc(Cl)ccc2Cl)cc1 (centres undefined),-18,-8,2,-54*,4,3%
O=c1oc2ccccc2c(Nc2ccc(F)cc2)c1[N+](=O)[O-],-4,-7,1,-6,11,-15%
Cc1ccc(OCC(O)CN2CCc3ccccc3C2)c(C)c1 (centres undefined),-19,-6,-4,-104*,3,-4%
COc1ccc(NC(=O)CN(C)C2CCCCC2)cc1Cl,-11,-45*,3,-13,3,-14%
CC(=O)Nc1ccc(NC(=O)c2nc(S(=O)(=O)Cc3ccccc3)ncc2Cl)cc1,-1,13,-4,-29,5,u
CC(=O)Nc1ccc(N2CCC(C)CC2)c([N+](=O)[O-])c1,7,5,-1,-8,-1,u
Cc1ccc(-n2c(/C=C/c3c(C)n(C)c4ccccc34)nc3ccccc3c2=O)cc1,1,4,-2,x,1,x
Cc1ccccc1NC(=O)c1c(C)oc2ccc(O)c(CN3CCOCC3)c12,-6,-3,3,x,2,x
CC1CCN(C(=O)c2ccc(S(=O)(=O)N3CCOCC3)cc2)CC1,-8,24,-1,-16,1,u
CN(CC(=O)Nc1ccc(OC(F)(F)F)cc1)C(=O)c1ccc(N2CCCC2=O)cc1,-4,-32*,-7,0,10,u
COc1ccccc1-c1cc(NC(C)=O)c2ncc(-c3cccc(C(C)=O)c3)n2c1,4,x,x,17,x,x
Cc1cccc(-c2noc(CN(C(C)C)S(=O)(=O)c3ccc(Br)cc3)n2)c1,-8,-15,6,x,34*,x
Cc1ccc2[nH]c3c(=O)n(CCC4=CCCCC4)cnc3c2c1,-4,-10,-5,65,1,7%
Nc1[nH]c(C(=O)c2ccccc2)c(-c2ccc(Cl)cc2)c1C(=O)NCc1ccccc1,57*,x,x,0,x,x
COc1cccc(CNC(=O)C2CCN(S(=O)(=O)c3c(C)noc3/C=C/c3cccs3)CC2)c1,-11,11,5,x,6,x
CC(C)[C@H](N)c1nnc(SCc2ccc(Cl)cc2)o1,2,6,6,-13,3,2%
CC(C)(C)c1ccc(C(=O)NC(Cc2c[nH]c3ccccc23)C(=O)OCC(=O)c2ccc(Br)cc2)cc1 (centres undefined),-7,-8,-6,x,4,u
O=C(COc1ccc2ccc(=O)oc2c1)Nc1ccc(CCO)cc1,-1,-49*,-3,20,2,-1%
O=P(Cc1nnco1)(c1ccccc1)c1ccccc1,-6,13,2,-63*,5,-2%
COc1cccc(CNc2ccc(N3CCC(C)CC3)cc2)c1OC,-27,-13,2,-64*,-1,-5%
Cc1cccc(C)c1-n1nnnc1C(c1cccs1)N1CCN(C/C=C/c2ccccc2)CC1 (centres undefined),-20,x,x,-84*,x,x
CC12CCC(C(=O)N(CSC(=S)N/N=C\c3ccccc3)C1=O)C2(C)C (centres undefined),5,1,0,-69*,5,29%
